Test results: paper PMC7862700, “An all-to-all approach to the identification of sequence-specific readers for epigenetic DNA modifications on cytosine”

Legend:
Test in all cases: DAPPL (digital affinity profiling via proximity ligation, sequencing); 10 mM Tris-HCl pH 7.5, 50 mM NaCl, 1 mM DTT, 4% glycerol, room temperature, 30 min; GST-TFs on glutathione beads, 16-mer random dsDNA library, 0.1% formaldehyde crosslink after washing; high values mean tight binding
FLI1 = target: T1, FLI1 (Homo sapiens, UniProt Q01543 1-452); settings: protein: recombinant; tags: N-terminal GST; dsDNA, one strand shown
T1 sequence: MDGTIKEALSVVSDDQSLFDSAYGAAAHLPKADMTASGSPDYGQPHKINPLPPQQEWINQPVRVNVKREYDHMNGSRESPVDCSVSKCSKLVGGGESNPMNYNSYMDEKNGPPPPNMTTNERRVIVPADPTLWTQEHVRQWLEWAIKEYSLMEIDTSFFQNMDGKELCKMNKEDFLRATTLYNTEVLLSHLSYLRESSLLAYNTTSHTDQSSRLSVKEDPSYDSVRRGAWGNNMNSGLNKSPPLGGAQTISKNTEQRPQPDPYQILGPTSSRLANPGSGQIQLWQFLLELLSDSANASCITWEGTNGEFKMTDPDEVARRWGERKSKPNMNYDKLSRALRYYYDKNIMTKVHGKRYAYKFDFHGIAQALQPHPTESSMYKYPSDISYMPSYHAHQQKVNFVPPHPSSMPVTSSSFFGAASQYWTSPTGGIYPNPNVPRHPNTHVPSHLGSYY
Procedure, shortened: (§1)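 The binding signal reported is, for every hexamer, its read frequency for a factor over its read frequency for the tag-only sample. Reads came from pools of yeast-expressed, GST-fused human transcription factors on glutathione beads, barcoded with DNA and mixed with that sample, which were incubated with 200 nmole of a random double-stranded 16-mer DNA library in Tris/NaCl/DTT/glycerol buffer at room temperature for 30 min. After washing, the pools were crosslinked with 0.1% formaldehyde, proximity-ligated with BsaI/T4 ligase for 1 h at 37 °C, PCR-amplified and sequenced on an Illumina NextSeq500.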

ELK1 = target: T2, ELK1 (Homo sapiens, UniProt P19419 1-428); settings: protein: recombinant; tags: N-terminal GST; dsDNA, one strand shown
T2 sequence: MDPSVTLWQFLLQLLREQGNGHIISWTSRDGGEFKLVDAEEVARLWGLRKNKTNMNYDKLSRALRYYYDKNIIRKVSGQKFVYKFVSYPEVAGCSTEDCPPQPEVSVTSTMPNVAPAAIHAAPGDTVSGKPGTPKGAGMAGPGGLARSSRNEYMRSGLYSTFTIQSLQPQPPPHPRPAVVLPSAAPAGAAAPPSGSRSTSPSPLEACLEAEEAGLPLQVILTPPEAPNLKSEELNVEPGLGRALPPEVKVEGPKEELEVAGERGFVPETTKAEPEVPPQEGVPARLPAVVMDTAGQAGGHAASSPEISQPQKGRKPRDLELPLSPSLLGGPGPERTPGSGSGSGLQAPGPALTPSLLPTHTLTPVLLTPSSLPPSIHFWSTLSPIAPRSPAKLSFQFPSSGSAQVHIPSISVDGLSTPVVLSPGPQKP
Procedure, shortened: as §1

GABPA = target: T3, GABPA (Homo sapiens, UniProt Q06546 1-454); settings: protein: recombinant; tags: N-terminal GST; dsDNA, one strand shown
T3 sequence: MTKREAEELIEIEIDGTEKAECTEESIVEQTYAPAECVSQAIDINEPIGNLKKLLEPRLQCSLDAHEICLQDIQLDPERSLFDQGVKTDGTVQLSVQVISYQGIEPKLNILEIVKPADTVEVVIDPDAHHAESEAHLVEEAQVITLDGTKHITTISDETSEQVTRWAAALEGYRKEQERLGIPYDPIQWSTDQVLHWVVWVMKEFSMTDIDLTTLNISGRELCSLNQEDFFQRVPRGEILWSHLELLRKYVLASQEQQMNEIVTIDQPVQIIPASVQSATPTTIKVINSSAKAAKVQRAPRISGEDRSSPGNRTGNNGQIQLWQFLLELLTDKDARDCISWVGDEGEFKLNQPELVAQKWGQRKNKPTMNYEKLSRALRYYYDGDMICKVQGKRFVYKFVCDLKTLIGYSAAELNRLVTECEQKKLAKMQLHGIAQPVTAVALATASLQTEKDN
Procedure, shortened: as §1

ERG = target: T4, ERG (Homo sapiens, UniProt P11308 1-479); settings: protein: recombinant; tags: N-terminal GST; dsDNA, one strand shown
T4 sequence: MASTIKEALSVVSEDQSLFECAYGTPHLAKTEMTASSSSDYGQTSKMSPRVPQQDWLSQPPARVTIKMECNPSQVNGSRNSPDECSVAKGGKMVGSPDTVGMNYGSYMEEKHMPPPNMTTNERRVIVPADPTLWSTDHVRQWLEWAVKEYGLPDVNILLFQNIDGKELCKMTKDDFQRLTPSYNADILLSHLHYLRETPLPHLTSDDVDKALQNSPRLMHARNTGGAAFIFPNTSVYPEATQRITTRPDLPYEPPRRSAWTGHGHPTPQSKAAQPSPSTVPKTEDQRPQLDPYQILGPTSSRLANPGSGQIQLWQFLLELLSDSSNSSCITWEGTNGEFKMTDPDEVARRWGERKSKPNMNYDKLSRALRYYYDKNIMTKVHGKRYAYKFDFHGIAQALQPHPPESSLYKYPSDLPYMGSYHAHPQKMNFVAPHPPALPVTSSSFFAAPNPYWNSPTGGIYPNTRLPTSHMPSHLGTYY
Procedure, shortened: as §1

ELF1 = ELF1 (Homo sapiens, UniProt P32519 1-619); settings: protein: recombinant; tags: N-terminal GST; dsDNA, one strand shown
ELF1, sequence (P32519 whole entry): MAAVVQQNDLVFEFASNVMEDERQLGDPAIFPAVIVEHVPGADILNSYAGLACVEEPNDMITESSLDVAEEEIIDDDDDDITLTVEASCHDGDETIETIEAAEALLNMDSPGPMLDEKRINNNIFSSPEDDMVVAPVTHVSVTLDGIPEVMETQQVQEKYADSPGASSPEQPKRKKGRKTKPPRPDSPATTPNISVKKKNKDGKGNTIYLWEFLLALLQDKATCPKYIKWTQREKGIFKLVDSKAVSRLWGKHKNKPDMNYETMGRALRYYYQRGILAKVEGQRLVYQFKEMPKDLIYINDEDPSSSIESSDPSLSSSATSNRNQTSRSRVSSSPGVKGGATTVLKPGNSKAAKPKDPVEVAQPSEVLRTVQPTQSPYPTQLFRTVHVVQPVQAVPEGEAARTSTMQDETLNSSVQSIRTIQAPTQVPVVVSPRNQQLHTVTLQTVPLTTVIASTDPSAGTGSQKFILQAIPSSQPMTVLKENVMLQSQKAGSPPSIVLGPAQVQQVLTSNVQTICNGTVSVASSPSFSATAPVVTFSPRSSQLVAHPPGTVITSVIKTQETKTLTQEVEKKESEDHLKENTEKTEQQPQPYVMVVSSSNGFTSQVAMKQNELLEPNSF
Procedure, shortened: as §1

EHF = target: T5, EHF (Homo sapiens, UniProt Q9NZC4 1-300); settings: protein: recombinant; tags: N-terminal GST; dsDNA, one strand shown
T5 sequence: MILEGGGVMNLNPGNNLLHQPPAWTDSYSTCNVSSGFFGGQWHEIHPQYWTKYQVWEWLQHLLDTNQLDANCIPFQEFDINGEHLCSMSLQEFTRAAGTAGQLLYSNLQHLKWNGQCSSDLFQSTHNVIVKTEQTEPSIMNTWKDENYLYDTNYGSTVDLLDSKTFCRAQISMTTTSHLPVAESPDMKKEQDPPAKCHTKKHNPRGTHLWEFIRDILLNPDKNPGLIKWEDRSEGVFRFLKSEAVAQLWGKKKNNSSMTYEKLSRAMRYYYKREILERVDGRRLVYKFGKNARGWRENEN
Procedure, shortened: as §1

SPI1 = SPI1 (Homo sapiens, UniProt P17947 1-270); settings: protein: recombinant; tags: N-terminal GST; dsDNA, one strand shown
Procedure, shortened: as §1

SPIB = SPIB (Homo sapiens, UniProt Q01892 1-262); settings: protein: recombinant; tags: N-terminal GST; dsDNA, one strand shown
SPIB, sequence (Q01892 whole entry): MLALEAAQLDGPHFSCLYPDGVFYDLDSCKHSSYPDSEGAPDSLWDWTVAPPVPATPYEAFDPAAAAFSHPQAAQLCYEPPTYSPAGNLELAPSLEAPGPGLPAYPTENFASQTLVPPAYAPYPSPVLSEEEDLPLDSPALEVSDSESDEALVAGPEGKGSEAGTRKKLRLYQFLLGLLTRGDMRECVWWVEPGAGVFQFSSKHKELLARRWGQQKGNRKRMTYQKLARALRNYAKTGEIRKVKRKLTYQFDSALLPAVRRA
Procedure, shortened: as §1

ELK3 = target: T6, ELK3 (Homo sapiens, UniProt P41970 1-407); settings: protein: recombinant; tags: N-terminal GST; dsDNA, one strand shown
T6 sequence: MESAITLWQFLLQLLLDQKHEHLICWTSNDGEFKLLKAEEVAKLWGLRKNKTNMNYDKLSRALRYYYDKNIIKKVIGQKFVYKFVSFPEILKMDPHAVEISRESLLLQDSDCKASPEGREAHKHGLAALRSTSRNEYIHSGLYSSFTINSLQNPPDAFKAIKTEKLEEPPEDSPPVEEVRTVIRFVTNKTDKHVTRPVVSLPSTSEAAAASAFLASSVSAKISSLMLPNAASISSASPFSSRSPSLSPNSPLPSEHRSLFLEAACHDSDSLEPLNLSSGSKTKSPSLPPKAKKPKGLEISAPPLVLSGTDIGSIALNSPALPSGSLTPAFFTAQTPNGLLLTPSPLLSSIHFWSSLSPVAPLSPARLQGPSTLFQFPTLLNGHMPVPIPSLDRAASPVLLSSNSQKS
Procedure, shortened: as §1

FEV = target: T7, FEV (Homo sapiens, UniProt Q99581 1-238); settings: protein: recombinant; tags: N-terminal GST; dsDNA, one strand shown
T7 sequence: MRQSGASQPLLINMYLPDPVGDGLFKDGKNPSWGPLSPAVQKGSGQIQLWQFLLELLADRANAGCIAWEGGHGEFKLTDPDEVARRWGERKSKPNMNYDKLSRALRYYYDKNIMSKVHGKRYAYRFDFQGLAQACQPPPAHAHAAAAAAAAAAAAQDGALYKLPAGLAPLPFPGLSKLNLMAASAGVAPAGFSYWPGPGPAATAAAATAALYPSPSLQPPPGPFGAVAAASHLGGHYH
Procedure, shortened: as §1

ETV5 = ETV5 (Homo sapiens, UniProt P41161 1-510); settings: protein: recombinant; tags: N-terminal GST; dsDNA, one strand shown
ETV5, sequence (P41161 whole entry): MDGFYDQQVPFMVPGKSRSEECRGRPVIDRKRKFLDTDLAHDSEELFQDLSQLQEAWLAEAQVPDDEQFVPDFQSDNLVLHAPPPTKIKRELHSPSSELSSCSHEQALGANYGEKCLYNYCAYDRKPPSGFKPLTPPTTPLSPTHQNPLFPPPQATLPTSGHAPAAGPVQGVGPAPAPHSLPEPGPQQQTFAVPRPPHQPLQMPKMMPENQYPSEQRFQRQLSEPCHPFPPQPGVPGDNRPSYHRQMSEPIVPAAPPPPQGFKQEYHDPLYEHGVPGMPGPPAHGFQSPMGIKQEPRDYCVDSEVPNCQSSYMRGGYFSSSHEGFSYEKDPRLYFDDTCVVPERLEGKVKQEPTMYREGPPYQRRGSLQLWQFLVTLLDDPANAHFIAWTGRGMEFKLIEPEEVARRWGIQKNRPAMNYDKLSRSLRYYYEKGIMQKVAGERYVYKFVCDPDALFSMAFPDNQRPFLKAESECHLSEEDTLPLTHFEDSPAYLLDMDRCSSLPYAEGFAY
Procedure, shortened: as §1

HSF1 = HSF1 (Homo sapiens, UniProt Q00613 1-529); settings: protein: recombinant; tags: N-terminal GST; chain copies: 3; dsDNA, one strand shown
HSF1, sequence (Q00613 whole entry): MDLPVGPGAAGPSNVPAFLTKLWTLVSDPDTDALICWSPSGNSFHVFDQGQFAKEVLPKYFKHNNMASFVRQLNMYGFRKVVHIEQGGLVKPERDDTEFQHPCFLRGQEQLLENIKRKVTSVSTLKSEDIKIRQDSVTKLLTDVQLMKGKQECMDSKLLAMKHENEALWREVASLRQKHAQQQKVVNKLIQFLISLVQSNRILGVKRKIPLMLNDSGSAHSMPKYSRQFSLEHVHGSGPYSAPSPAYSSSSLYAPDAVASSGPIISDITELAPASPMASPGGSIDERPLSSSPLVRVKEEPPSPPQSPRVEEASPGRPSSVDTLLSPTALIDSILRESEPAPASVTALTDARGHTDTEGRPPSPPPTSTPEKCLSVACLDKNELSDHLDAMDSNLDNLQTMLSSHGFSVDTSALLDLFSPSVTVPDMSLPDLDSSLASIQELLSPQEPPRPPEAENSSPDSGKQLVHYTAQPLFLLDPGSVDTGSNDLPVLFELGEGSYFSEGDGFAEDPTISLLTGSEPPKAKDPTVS
Procedure, shortened: as §1

SPIC = target: T8, SPIC (Homo sapiens, UniProt Q8N5J4 1-248); settings: protein: recombinant; tags: N-terminal GST; dsDNA, one strand shown
T8 sequence: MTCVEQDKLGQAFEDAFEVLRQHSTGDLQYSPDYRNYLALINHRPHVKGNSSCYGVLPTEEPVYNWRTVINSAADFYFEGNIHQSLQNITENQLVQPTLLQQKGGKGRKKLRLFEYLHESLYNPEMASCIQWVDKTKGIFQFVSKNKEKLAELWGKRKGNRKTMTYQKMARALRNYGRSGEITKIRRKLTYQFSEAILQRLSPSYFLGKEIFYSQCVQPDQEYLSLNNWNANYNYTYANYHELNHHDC
Procedure, shortened: as §1

ELF4 = ELF4 (Homo sapiens, UniProt Q99607 1-663); settings: protein: recombinant; tags: N-terminal GST; dsDNA, one strand shown
ELF4, sequence (Q99607 whole entry): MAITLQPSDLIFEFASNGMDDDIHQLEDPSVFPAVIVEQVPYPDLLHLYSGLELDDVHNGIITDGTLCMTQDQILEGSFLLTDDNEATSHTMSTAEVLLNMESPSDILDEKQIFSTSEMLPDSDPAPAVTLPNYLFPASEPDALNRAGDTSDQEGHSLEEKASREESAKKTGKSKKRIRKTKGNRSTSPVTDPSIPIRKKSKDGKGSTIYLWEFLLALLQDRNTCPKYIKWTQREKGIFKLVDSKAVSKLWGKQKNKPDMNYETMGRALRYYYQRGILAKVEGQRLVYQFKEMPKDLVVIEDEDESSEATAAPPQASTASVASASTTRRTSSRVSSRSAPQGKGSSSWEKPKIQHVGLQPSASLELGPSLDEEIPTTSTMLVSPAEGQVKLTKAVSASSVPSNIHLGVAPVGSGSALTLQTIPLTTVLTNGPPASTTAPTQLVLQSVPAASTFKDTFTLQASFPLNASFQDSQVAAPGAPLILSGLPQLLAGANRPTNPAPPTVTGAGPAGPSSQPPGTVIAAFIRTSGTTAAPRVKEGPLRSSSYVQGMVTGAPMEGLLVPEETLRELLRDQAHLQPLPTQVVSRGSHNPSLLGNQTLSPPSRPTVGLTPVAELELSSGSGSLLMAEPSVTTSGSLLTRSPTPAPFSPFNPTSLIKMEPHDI
Procedure, shortened: as §1

ELK4 = target: T9, ELK4 (Homo sapiens, UniProt P28324-2 1-405); settings: protein: recombinant; tags: N-terminal GST; dsDNA, one strand shown
T9 sequence: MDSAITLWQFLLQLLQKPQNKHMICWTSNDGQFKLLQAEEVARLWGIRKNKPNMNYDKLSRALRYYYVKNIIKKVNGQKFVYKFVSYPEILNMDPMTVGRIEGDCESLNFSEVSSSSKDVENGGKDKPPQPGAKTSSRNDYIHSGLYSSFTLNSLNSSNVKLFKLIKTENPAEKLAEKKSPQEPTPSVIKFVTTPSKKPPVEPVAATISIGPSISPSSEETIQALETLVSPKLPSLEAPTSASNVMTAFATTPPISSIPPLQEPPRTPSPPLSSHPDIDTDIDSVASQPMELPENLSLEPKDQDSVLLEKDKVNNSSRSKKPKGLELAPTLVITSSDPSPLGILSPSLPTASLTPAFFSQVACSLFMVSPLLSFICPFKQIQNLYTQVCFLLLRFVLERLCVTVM
Procedure, shortened: as §1

ETV2 = target: T10, ETV2 (Homo sapiens, UniProt O00321 1-342); settings: protein: recombinant; tags: N-terminal GST; dsDNA, one strand shown
T10 sequence: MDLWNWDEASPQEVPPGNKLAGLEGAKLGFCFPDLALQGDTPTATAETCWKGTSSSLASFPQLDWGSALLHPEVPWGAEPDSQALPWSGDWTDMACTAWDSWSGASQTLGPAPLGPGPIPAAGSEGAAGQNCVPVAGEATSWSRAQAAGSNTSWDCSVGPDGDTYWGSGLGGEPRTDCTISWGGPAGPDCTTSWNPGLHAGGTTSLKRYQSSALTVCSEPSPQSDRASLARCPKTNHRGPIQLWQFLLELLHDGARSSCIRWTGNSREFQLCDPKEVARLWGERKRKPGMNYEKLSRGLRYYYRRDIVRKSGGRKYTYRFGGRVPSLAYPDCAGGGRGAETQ
Procedure, shortened: as §1

ELF3 = target: T11, ELF3 (Homo sapiens, UniProt P78545 1-371); settings: protein: recombinant; tags: N-terminal GST; dsDNA, one strand shown
T11 sequence: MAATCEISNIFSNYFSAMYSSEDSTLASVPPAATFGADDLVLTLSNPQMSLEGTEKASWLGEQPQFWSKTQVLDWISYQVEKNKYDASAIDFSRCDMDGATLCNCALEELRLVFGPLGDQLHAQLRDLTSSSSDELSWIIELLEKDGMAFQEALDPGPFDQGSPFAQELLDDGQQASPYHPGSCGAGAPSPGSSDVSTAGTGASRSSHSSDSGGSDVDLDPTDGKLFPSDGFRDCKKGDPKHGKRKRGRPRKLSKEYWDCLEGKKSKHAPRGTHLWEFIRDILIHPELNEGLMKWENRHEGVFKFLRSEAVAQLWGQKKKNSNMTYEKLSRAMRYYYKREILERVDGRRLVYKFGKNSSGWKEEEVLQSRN
Procedure, shortened: as §1

CRX = CRX (Homo sapiens, UniProt O43186 1-299); settings: protein: recombinant; tags: N-terminal GST; dsDNA, one strand shown
CRX, sequence (O43186 whole entry): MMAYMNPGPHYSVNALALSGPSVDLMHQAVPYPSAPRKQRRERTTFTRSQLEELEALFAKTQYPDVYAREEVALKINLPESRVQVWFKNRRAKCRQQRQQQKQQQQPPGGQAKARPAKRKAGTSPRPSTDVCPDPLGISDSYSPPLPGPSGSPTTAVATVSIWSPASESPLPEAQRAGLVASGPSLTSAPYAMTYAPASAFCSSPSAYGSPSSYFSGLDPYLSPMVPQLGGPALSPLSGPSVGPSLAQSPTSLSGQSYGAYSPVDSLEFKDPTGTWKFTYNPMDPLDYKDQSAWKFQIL
Procedure, shortened: as §1

ETV1 = ETV1 (Homo sapiens, UniProt P50549 1-477); settings: protein: recombinant; tags: N-terminal GST; dsDNA, one strand shown
ETV1, sequence (P50549 whole entry): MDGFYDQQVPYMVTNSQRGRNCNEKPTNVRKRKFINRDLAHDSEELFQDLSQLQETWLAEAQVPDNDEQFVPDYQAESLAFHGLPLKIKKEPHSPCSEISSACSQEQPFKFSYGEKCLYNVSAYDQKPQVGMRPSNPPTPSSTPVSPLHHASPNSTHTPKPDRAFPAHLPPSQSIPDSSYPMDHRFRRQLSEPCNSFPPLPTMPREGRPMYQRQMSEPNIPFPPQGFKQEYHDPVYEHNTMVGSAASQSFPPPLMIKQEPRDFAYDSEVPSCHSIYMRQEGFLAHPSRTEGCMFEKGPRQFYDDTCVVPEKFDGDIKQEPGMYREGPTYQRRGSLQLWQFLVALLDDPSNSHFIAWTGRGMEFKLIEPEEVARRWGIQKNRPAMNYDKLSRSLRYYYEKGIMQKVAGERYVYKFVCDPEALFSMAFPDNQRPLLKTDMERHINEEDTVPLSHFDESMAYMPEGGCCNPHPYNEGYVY
Procedure, shortened: as §1

## TTTTTC
FLI1
  binding signal: 1.21 fold enrichment (6-mer frequency, TF over GST control)
ELK1
  binding signal: 1.15 fold enrichment (6-mer frequency, TF over GST control)
GABPA
  binding signal: 1.32 fold enrichment (6-mer frequency, TF over GST control)
ERG
  binding signal: 1.14 fold enrichment (6-mer frequency, TF over GST control)
ELF1
  binding signal: 1.22 fold enrichment (6-mer frequency, TF over GST control)
EHF
  binding signal: 1.23 fold enrichment (6-mer frequency, TF over GST control)
SPI1
  binding signal: 1.33 fold enrichment (6-mer frequency, TF over GST control)
SPIB
  binding signal: 1.14 fold enrichment (6-mer frequency, TF over GST control)
ELK3
  binding signal: 1.39 fold enrichment (6-mer frequency, TF over GST control)
FEV
  binding signal: 1.19 fold enrichment (6-mer frequency, TF over GST control)
ETV5
  binding signal: 1.27 fold enrichment (6-mer frequency, TF over GST control)
HSF1
  binding signal: 1.44 fold enrichment (6-mer frequency, TF over GST control)
SPIC
  binding signal: 1.11 fold enrichment (6-mer frequency, TF over GST control)
ELF4
  binding signal: 1.32 fold enrichment (6-mer frequency, TF over GST control)
ELK4
  binding signal: 1.16 fold enrichment (6-mer frequency, TF over GST control)
ETV2
  binding signal: 1.24 fold enrichment (6-mer frequency, TF over GST control)
ELF3
  binding signal: 1.26 fold enrichment (6-mer frequency, TF over GST control)
CRX
  binding signal: 1.09 fold enrichment (6-mer frequency, TF over GST control)
ETV1
  binding signal: 1.21 fold enrichment (6-mer frequency, TF over GST control)
